Measured values as given in PubChem BioAssay AID602192 (The Scripps Research Institute Molecular Screening Center, 2012).
Hit rate of the full screen: of about 2,400 compounds, about 750 (31%) were called active.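 The calls were made as follows: active = mean activation across replicates above the hit cutoff set in the earlier primary screen (cut at about 8% in these data); inactive = the rest.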 A selection follows.

biological target: Melanocortin receptor 4 (Homo sapiens) (UniProt P32245); test: activators of MC4R arrestin recruitment – cell-based, luminescence, U2OS, confirmation (AID 602192); conditions: U2OS MC4R beta-arrestin recruitment, at 8.9 µM, active compounds read high, scaled DMSO 0%, Melanotan II 100%
Sequence (P32245 whole entry, looked up): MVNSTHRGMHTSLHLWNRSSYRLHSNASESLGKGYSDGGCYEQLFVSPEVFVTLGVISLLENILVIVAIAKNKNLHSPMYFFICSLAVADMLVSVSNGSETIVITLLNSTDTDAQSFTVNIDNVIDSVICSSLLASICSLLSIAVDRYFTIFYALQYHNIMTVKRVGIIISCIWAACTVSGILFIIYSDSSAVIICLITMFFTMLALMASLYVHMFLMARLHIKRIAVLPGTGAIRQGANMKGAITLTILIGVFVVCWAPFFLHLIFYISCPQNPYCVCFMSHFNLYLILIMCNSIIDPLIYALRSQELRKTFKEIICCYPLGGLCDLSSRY

Row | SMILES | activation
1 | COc1ccc(S(=O)(=O)N/N=C\c2ccc(OC)c(COc3ccc(C)cc3[N+](=O)[O-])c2)cc1 | 1.84% (inactive)
2 | Cc1ccc(-n2cc3ccc([N+](=O)[O-])cc3n2)cc1 | 5.74% (inactive)
3 | CSc1nc2sc3c(c2c(=O)[nH]1)CCc1ccccc1-3 | 9.67% (active)
4 | Cc1ccccc1NC(=O)c1ccc(COc2ccc3c(C)cc(=O)oc3c2)cc1 | 28.2% (active)
5 | O=C(Nc1sc2c(c1-c1nc3ccccc3[nH]1)CCCC2)C1CC1 | 6.22% (inactive)
6 | COc1ccc(Cn2c(C)c(C)c(C#N)c2NC(=O)Nc2ccc(F)cc2)cc1 | 2.83% (inactive)
7 | COC(=O)c1sccc1NC(=O)c1cc(OC)c(OC)c(OC)c1 | 3.33% (inactive)
8 | Cc1ccsc1/C=N/Nc1ccc(Cl)nn1 | 2.12% (inactive)
9 | O=C(NC(=S)Nc1cccc2c(O)cccc12)c1cccc(Br)c1 | 14.4% (active)
10 | CC(=O)Nc1ccc(-c2csc(NC(=O)Nc3ccccc3)n2)cc1 | 26.9% (active)
11 | Cc1ccc(-c2csc(SCC(=O)Nc3cc(C)on3)n2)cc1 | 3.04% (inactive)
12 | O=C(CCCn1c(SCC(=O)c2ccc(F)cc2)nc2ccccc2c1=O)NCc1ccco1 | 4.27% (inactive)
13 | CCCCCCCCCCOC(=O)Cn1c(COc2ccc(C)cc2)[n+](C)c2ccccc21 | 29.9% (active)
14 | Cc1ccc(C(=O)Nc2ccc(NC(=O)c3cccs3)cc2)c(C)c1 | 2.47% (inactive)
15 | CCN1CCC2(CC1)N=C(c1ccc(F)cc1)C(=S)N2C(=O)c1ccc(C)cc1 | 6.69% (inactive)
16 | O=C(OC12CC3CC(CC(C3)C1)C2)c1ccc(NCc2cc(O)ccc2O)cc1 | 5.55% (inactive)
17 | COc1ccc(Cl)cc1-n1c(C)cc(C(=O)OCC(=O)N2CC(=O)Nc3ccccc32)c1C | 10.5% (active)
18 | COc1ccc(S(=O)(=O)N2CCC(C(=O)OCC(=O)c3ccccc3)CC2)cc1[N+](=O)[O-] | 5.6% (inactive)
19 | CC(=O)c1cccc(-c2cnc3c(NC=O)cc(-c4ccc(N(C)C)cc4)cn23)c1 | 17.7% (active)
20 | COc1ccc(/C=N/NC(=O)Nc2ccc3nsnc3c2)c(OC)c1 | -0.12% (inactive)
21 | CN(C)CCCN(C(=O)c1ccc(S(=O)(=O)N2CCCCCC2)cc1)c1nc2ccc(Br)cc2s1 | 15.3% (active)
22 | COC(=O)c1nc2n(n1)C(c1ccc([N+](=O)[O-])cc1)C(C(=O)Nc1ccc(Cl)cc1)=C(C)N2 (stereo not drawn) | -3.03% (inactive)

Row | SMILES | activation
23 | CCN(CC)c1ccc(C(=O)N/N=C/c2ccc(N3CCOCC3)cc2)cc1 | 3.23% (inactive)
24 | CCCCNc1c(-c2cccc(Sc3ccc(OC)cc3)c2)nc2ccccn12 | 5.36% (inactive)
25 | Cc1cccc(NC(=O)Nc2cccc(Oc3c(F)c(F)c(F)c(F)c3F)c2)c1 | -1.61% (inactive)
26 | CCCCN1CC(C)(C)[C@H](CC(=O)Nc2ccc(Br)cc2)C1=O | 1.84% (inactive)
27 | O=C(COC(=O)c1cccc(Br)c1)Nc1cccc2c1C(=O)c1ccccc1C2=O | 8.85% (active)
28 | C=CCn1c(SCC(=O)c2ccc(Br)cc2)nnc1C(C)NC(=O)Cc1ccc(OC)cc1 (stereo not drawn) | 3.84% (inactive)
29 | CCC(=O)c1cc2c(cc1NC(=O)c1cccs1)OCCO2 | 6.01% (inactive)
30 | CCOc1ccc(/C=C/C(=O)OCC(=O)c2ccccc2OC)cc1OC | 4.4% (inactive)
31 | O=C(N/N=C/c1ccc(OC(=O)c2ccccc2Cl)cc1)c1ccc(O)cc1 | 10.9% (active)
32 | Cc1ccc(Nc2nnc(SCc3ccccc3)s2)cc1 | 9.35% (active)
33 | CN(C)CCNC(=O)c1cccc(-c2cnc3c(NC=O)cc(-c4cccc(C(F)(F)F)c4)cn23)c1 | 20.8% (active)
34 | Cc1ccc(NC(=O)Nc2ccccc2)c(Br)c1 | 3.05% (inactive)
35 | CC(=O)c1sc(NC(=O)CCCOc2ccccc2C)nc1C | 5.8% (inactive)
36 | Oc1ccccc1N1CCN(c2ncnc3sc(-c4ccccc4)cc23)CC1 | 3.16% (inactive)
37 | O=C(Cn1cnc2c(nnn2-c2ccccc2)c1=O)N1CCC(Cc2ccccc2)CC1 | 5% (inactive)
38 | Clc1ccc(Nc2ncnc3c2nnn3Cc2ccccc2)cc1 | -0.43% (inactive)
39 | Cc1cc(C)cc(C(=O)OCC(=O)NCCNC(=O)COC(=O)c2cc(C)cc(C)c2)c1 | 0.95% (inactive)
40 | CCOC(=O)c1c(-c2ccc(C)cc2C)csc1NC(=O)CSc1nnnn1C | -1.45% (inactive)
41 | CCOC(=O)c1nn(-c2ccccc2F)c2nc(Nc3ccccc3)cc(=O)n12 | 2.15% (inactive)
42 | N#CC(=C1SC=CS1)c1nc(-c2ccccc2)cs1 | -2.79% (inactive)
43 | COc1cc(/C=C2\Oc3ccc(C#Cc4ccc(O)cc4)cc3C2=O)cc(OC)c1 | 17.7% (active)
44 | Cc1cccc(C)c1OC(=O)CSc1nnc(-c2ccccc2)o1 | 2.94% (inactive)

Row | SMILES | activation
45 | COc1cc(NC(=O)c2cncc(-c3ccc(C#N)cc3)c2)cc(C(=O)Nc2cccc(C(F)(F)F)c2)c1 | 2.95% (inactive)
46 | O=C(CCCCCn1c(=S)[nH]c2cc3c(cc2c1=O)OCO3)N1CCN(c2ccc(F)cc2)CC1 | 5.47% (inactive)
47 | O=C(c1cc(-c2cccc(O)c2)on1)N1CCc2ccccc2C1 | -1.12% (inactive)
48 | Cc1nn2cc(-c3ccc(Cl)cc3)cnc2c1Br | -1.24% (inactive)
49 | O=C(CCCCCN1C(=O)c2cccc3cccc(c23)C1=O)NCc1ccco1 | 6.44% (inactive)
50 | COc1cccc(-c2cnc3c(NC(C)=O)cc(-c4cc(F)ccc4OC)cn23)c1 | 27.2% (active)
51 | COc1ccc(C(N)c2csc(NC(=O)Nc3cccc(C(F)(F)F)c3)n2)cc1 (stereo not drawn) | 11.5% (active)
52 | COCCNc1nc(Nc2ccccc2Cl)c2sc(-c3ccccc3)cc2n1 | 11.8% (active)
53 | COc1cc(/C=C(\C#N)C(=O)Nc2ccc3ccccc3c2)c([N+](=O)[O-])cc1OC | 5.51% (inactive)
54 | CC(=O)Nc1ccc(NC(=O)c2sc3nc4c(c(-c5ccc(C)cc5)c3c2N)CCC4)cc1 | 5.71% (inactive)
55 | Clc1ccccc1Nc1nc(NCc2cccs2)nc2ccsc12 | 2.53% (inactive)
56 | COc1ccc(CC(N)c2csc(NC(=O)NC(c3ccccc3)c3ccccc3)n2)cc1 (stereo not drawn) | 17.4% (active)
57 | O=C(NC1CCCCCC1)c1cccnc1Sc1ccc(Cl)cc1 | 0.48% (inactive)
58 | CN(C)C(=O)c1cccc(-c2cnc3c(NC=O)cc(-c4ccc(F)cc4)cn23)c1 | 9.94% (active)
59 | O=C(NC(c1ccc(-c2ccccc2)cc1)c1cnccn1)C1CCN(CCOc2ccc(Cl)cc2Cl)CC1 (stereo not drawn) | 7.32% (inactive)
60 | O=C1N/C(=C/c2cccn2-c2ccccc2)C(=O)N1c1cccc(Cl)c1 | 13.2% (active)
61 | COc1ccc(C(=O)c2oc3ccc(Br)cc3c2NC(C)=O)cc1 | 1.93% (inactive)
62 | NC(N)=Nc1nc(-c2ccccc2)c2cc(Cl)ccc2n1 | 19.8% (active)
63 | O=C(CSc1ccccc1)Nc1nnc(/C=C/c2ccccc2)s1 | 32.6% (active)
64 | Cc1csc(NC(=O)c2ccc(-c3ccc(Cl)cc3Cl)o2)n1 | 9.09% (active)
65 | O=C(Nc1ccc2oc(-c3ccc4ccccc4c3)nc2c1)c1cccs1 | 3.96% (inactive)
66 | CCc1ccc(Nc2ncc3c(n2)CC(c2ccco2)CC3=O)cc1 (stereo not drawn) | 0.77% (inactive)

Row | SMILES | activation
67 | O=C(NCCc1c[nH]c2ccc(Cl)cc12)c1ccc([N+](=O)[O-])cc1 | 3.47% (inactive)
68 | CC(=O)Nc1cc(-c2ccccc2F)cn2c(-c3cccc(C(F)(F)F)c3)cnc12 | 19% (active)
69 | COc1ccc(-c2cc(NC=O)c3ncc(-c4ccccc4)n3c2)cc1OC | 17.6% (active)
70 | Cc1ccc(-n2nc(C)c(/C=N/NC(=O)c3cccs3)c2Cl)cc1 | 12% (active)
71 | Fc1ccccc1/C=N/Nc1cc(N2CCCCC2)ncn1 | -2.37% (inactive)
72 | S=C(NCCCc1cnc[nH]1)NCCCN(Cc1ccc(Cl)c(Cl)c1)c1ccc(Br)cn1 | 12.9% (active)
73 | CC(C)c1ccc2c(c1)c(SC(C)(C)C)c(CC(C)(C)C(=O)O)n2Cc1ccc(Cl)cc1 | 6.79% (inactive)
74 | Cc1c(-c2ccccc2)n[nH]c1C(=O)N=Nc1c(O)[nH]c2ccccc12 | 3.31% (inactive)
75 | CCCOc1ccc(C(=O)C(CCC(CNCC)C(=O)c2ccc(OCCC)cc2)CNCC)cc1 (stereo not drawn) | 47% (active)
76 | O=C(CCCN1C(=O)/C(=C\c2ccco2)SC1=S)Nc1cccc2ccccc12 | -0.83% (inactive)
77 | COCCN(CCOC)S(=O)(=O)c1ccc(C(=O)Nc2nc3c(s2)CCc2ccccc2-3)cc1 | 0.54% (inactive)
78 | COc1ccc(OCC(=O)Nc2ccc(N3CCC(C)CC3)cc2)cc1 | 2.6% (inactive)
79 | O=C(OCc1cn(-c2ccc(Cl)c(Cl)c2)nn1)c1ccccc1Cl | -2.69% (inactive)
80 | CCN(CC)S(=O)(=O)c1ccc(C)c(NC(=O)COc2ccc(Br)cc2Cl)c1 | 12.9% (active)
81 | Cc1ccc([C@H]2C[C@H](O)[C@@H](n3cc(COC(=O)c4ccccc4)nn3)CN2C(=O)C2CCCCC2)cc1 | 1.84% (inactive)
82 | COC(=O)c1c(C)[nH]c(C(=O)/C=C/c2ccc(Cl)cc2)c1C | 2.58% (inactive)
83 | Cc1ccc(Nc2nnc(SCC(=O)c3cc4ccccc4o3)s2)cc1C | 1.84% (inactive)
84 | CCOC(=O)c1c(-c2ccccc2)oc2cc(Br)c(O)c(C=O)c12 | 12.2% (active)
85 | Cc1ccc2nc(-c3ccncc3)cc(C(=O)Nc3ccc(OC(F)F)cc3)c2c1 | 1.63% (inactive)
86 | N#CCC(=O)N/N=C/c1cn(Cc2ccc3ccccc3c2)c2ccccc12 | 2.4% (inactive)
87 | CC(=O)Nc1cc(-c2ccccc2N(C)C)cn2c(-c3ccc(F)c(Cl)c3)cnc12 | 26% (active)
88 | COc1ccc2nc(NC(=O)c3ccc(Br)s3)sc2c1 | 5.97% (inactive)
